VDR inhibitor = blocks the human vitamin D receptor; VDR-SRC2-3 peptide fluorescence polarization, 2 h; Potency, µM, for the others: max response, negative = inhibition, hits mostly inhibitors; 400,000 compounds, 0.93% hits; AID 504847; further: potency means the concentration at half of the fitted maximal effect
Target sequence (P11473 whole entry, looked up): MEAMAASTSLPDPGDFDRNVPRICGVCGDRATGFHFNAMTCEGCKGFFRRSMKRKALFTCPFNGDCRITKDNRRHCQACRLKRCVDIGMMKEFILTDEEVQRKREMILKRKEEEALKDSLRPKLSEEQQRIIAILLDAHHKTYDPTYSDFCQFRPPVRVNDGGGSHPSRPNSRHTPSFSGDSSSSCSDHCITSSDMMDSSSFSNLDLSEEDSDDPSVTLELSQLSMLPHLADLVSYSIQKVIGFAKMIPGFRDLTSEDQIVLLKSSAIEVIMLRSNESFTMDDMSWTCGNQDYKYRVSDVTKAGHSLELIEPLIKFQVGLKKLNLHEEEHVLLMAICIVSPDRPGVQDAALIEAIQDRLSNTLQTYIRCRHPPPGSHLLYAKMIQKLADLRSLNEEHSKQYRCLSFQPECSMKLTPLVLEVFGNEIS
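Reagent solutions, kept cold and dark, are dispensed first; compounds are then pinned in at 23 nl, plates briefly spun, and incubated 2 h at ambient temperature. Inhibition of VDR–SRC2-3 peptide binding is read by fluorescence polarization.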
Sfp inh = Sfp phosphopantetheinyl transferase inhibition; Q9F4F7; Biochemical Sfp PPTase activity, qHTS; Potency, µM, without a hit: largest response in the series, negative = inhibition, most hits filed as inhibitors; 310,000 compounds, 3.5% hits; AID 1490;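 further: the enzyme is Sfp with the accession as filed and its product quenches rhodamine fluorescence; potency means the concentration at half of the fitted maximal effect; 0% = enzyme reaction without inhibitor and -100% = no enzyme wells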
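Fluorescence-quenching assay: 15 nM Sfp-PPTase preincubated 15 min at room temperature with compound, then 5 uM rhodamine-CoA and 12.5 uM BHQ-2-labelled YbbR peptide added. Fluorescence (ex 525/em 598 nm) read at start and after 30 min; difference gives rate.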
CCT modulator = cytosolic chaperonin activity modulation | purified chaperonin ATPase assay, HTRF ADP detection, 30 min | activity change, % (concentration not given with the values), hits read low | 360,000 compounds, 0.3% hits; in the data active means activity change below about -30%
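ATPase activity: ADP formed was measured by HTRF Transcreener (665/615 nm ratio) after 30 min at 37 deg C with 10 uM ATP. Compounds screened at one 76 uM concentration against 40 or 20 nM TRiC in Tris pH 7.4/KCl/MgCl2/DTT buffer.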
G9a inh = inhibitors of human histone lysine methyltransferase G9a. 350,000 compounds, 8.8% hits. G9a H3K9 monomethylation, AlphaScreen, 2 h. Potency, µM (titrated, usually from 102 µM), inactives show top-dose activity, negative = inhibition, most hits filed as inhibitors; further: potency means the concentration at half of the fitted maximal effect; nearly all actives have a fitted effect of over 75% in size
Target sequence (Q96KQ7 913-1193 limits assumed): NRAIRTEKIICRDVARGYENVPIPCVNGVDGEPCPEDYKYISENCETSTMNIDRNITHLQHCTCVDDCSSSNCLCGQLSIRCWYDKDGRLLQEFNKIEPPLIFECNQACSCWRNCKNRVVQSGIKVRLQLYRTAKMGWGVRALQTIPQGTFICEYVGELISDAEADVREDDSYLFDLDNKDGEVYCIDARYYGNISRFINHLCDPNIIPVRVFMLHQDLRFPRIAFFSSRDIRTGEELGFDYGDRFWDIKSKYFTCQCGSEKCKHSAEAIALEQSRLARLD
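Quantitative HTS format: methyltransferase activity on a biotin-tagged H3K9 peptide is measured by AlphaScreen, using a rabbit anti-monomethyl-H3K9 antibody with streptavidin donor and anti-IgG acceptor beads. Final levels are 20 nM enzyme, 500 nM peptide, 20 uM SAM; 2 h RT.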
Mm-Cpn inhibitor = blocks the Methanococcus maripaludis chaperonin Mm-Cpn; purified Mm-Cpn ATPase, ADP Transcreener TR-FRET; Potency, µM (highest dose often 76.9 µM), for the others: at the top dose activity, negative = inhibition, usual class: inhibitors; 330,000 compounds, 0.031% hits; further: potency means the concentration at half of the fitted maximal effect; nearly all actives have a fitted effect of over 80% in size
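25 nM Mm-CPN + cpd, 10 min 37°C; + 10 uM ATP, 30 min 37°C; buffer 30 mM Tris pH 7.4, 100 mM KCl, 5 mM MgCl2, 1 mM DTT; Transcreener ADP HTRF detection 30 min RT.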
PLK1 PBD block = blocks phosphopeptide binding to human PLK1 polo-box domain | P53350 | Plk1 PBD binding of FITC phosphopeptide, fluorescence polarization | Potency, µM, for the others: max response, negative = inhibition, usual class: inhibitors | 360,000 compounds, 2.8% hits | AID 720504; further: potency means the concentration at half of the fitted maximal effect; series mostly up to about 57 µM; nearly all actives have a fitted effect of over 65% in size
* = called active by the depositor; ? = inconclusive; · = not tested or not shown; ! = a repeat was not active; [ ] = another dose, or the depositor's remark. Only some compounds are listed: those with a hit (about 10% of all), similar ones and a draw of the others. Unless noted, the call rests on the fitted dose curve; in most records, active means well fitted curve in the direction sought with a large enough effect; inconclusive means small, poorly fitted or top-dose-only effect, or another doubt; inactive means no such curve, though single readings can be large; an effect the other way counts as inactive or inconclusive. Unless noted, on the % scale 0 is the no-effect control and ±100 the full control effect.

SMILES	VDR inhibitor	Sfp inh	CCT modulator	G9a inh	Mm-Cpn inhibitor	PLK1 PBD block
c1cnc(N2CC3(CCNCC3)C2)nc1	-14%	-3%	·	4%[12.7 µM]	·	·
CCCc1cnc2c(c1SCC(=O)Nc1ccc([N+](=O)[O-])cc1)c(=O)n(C)c(=O)n2C	3%	·	·	13µM*	·	·
COP(N)(=O)SC (configuration not stated)	1%	-8%	·	·	·	·
Cc1ncc(CN2CC=C(c3ccccc3)CC2)c(N)n1	·	-18%	·	·	·	·
CCC1OC(=O)CC(O)C(C)[C@@H](O[C@@H]2OC(C)[C@H](O[C@@H]3C[C@@](C)(O)C(O)C(C)O3)C(N(C)C)C2O)[C@H](CC=O)CC(C)C(=O)/C=C/C(C)=C/[C@@H]1COC1OC(C)C(O)C(OC)[C@@H]1OC (some centres not stated)	-3%	19%	·	-38%[2.33 µM]	·	·
Nc1ccc2ccccc2c1	12%	·	3	·	·	-9%
Cc1ccc2c(c1)CC1(CN2C)C(=O)NC(=O)N(C(C)C)C1=O (configuration not stated)	-2%	1%	0	32µM*	-1%	?
Cn1c(=O)n(C)c2cc(CNCCc3ccccc3)ccc21	5%	·	·	-1%[59 µM]	·	·
CCOP(=O)(OCC)C(=Cc1cc(C(C)(C)C)c(O)c(C(C)(C)C)c1)P(=O)(OCC)OCC	?	-10%	·	·	·	·
CCn1c(C)cc(/C=C2\C(=O)NC(=O)N(c3ccccc3C)C2=O)c1C	6%	10%	-2	?	-1%	-10%
CC(C)CCOP(=O)(c1ccc(N(C)C)cc1)C(O)c1ccc(Cl)cc1Cl (configuration not stated)	-12%	?	-1	?	-1%	1%
CC12CCC3C4CCC(=O)C(O)=C4CCC3C1CCC2OC(=O)CCC1CCCC1 (configuration not stated)	0%	17%	·	7%[12.7 µM]	·	·
CC12CCC3C(=CCc4cc(O)ccc43)C1CCC2=O (configuration not stated)	-19%	-8%	·	5%[2.33 µM]	·	·
COc1ccc(C(=O)CC2(CC(=O)c3ccc(OC)cc3)C(=O)N(C)C(=O)N(C)C2=O)cc1	3%	0%	1	40µM*	1%	-8%
CN(C(=O)Cc1ccc(Cl)c(Cl)c1)[C@H](CN1CCCC1)c1cccc(N=C=S)c1	-4%	50µM*	·	·	·	·
Clc1ccccc1C(c1ccccc1)(c1ccccc1)n1cccn1	-5%	-7%	·	·	·	·
CC[C@]1(O)CC[C@H]2[C@@H]3CCC4=CCCC[C@@H]4[C@H]3CC[C@@]21C	-20%	7%	·	?	·	·
C=CCN1C(=O)/C(=C/c2ccc3c(c2)CCCN3CCC)C(=O)NC1=S	?	25µM*	0	14µM*	-2%	-73%
CCCN1CCO[C@@H]2c3cc(O)ccc3OC[C@H]21	4%	28%	0	18µM*!	0%	-4%
COc1ccc(/C=N\N=C(N)N)cc1	16%	13%	-4	-7%	-1%	-5%
CNC[C@H](O)c1ccc(O)c(OC)c1	1%	10%	·	-9%[21.5 µM]	·	·
COc1ccc(/C=C/C2=CCN(C)CC2)cc1	-7%	0%	-2	79µM*	1%	-12%
COC(=O)[C@H]1[C@H](c2ccccc2)C(=O)[C@@]2(O)c3ccccc3O[C@@]12c1ccccc1	·	11%	·	·	·	·
Cc1cccc(-n2c(O)c(/C=N/NC(=O)c3ccncc3)c(=O)[nH]c2=O)c1	-4%	-1%	-2	37%[12.7 µM]	-1%	-10%
Cc1ccc(C2N(c3cc(C)on3)C(=O)C3CCCN32)cc1 (configuration not stated)	8%	-10%	1	35µM*	-1%	-19%
SMILES	VDR inhibitor	Sfp inh	CCT modulator	G9a inh	Mm-Cpn inhibitor	PLK1 PBD block
COc1ccc(NC(=O)C(=O)NNC(=O)C(C)Oc2ccc(Cl)cc2Cl)cc1 (configuration not stated)	14%	36%	-1	37%	2%	-13%
CCn1cc(C(=O)NCc2ccccc2)c2ccccc21	-2%	-7%	-3	21%	-1%	-15%
Nc1ncnc2c1nc(Br)n2C1CC(O)C(CO)O1 (configuration not stated)	-16%	?	·	·	·	·
CC(=O)CC1CCCCN1 (configuration not stated)	6%	13%	·	·	·	·
COc1cc(C(=S)N2CCOCC2)cc(OC)c1OC(=O)Cc1ccccc1	-1%	-4%	1	45µM*	-2%	?
O=C(NC(=O)c1c(F)cccc1F)Nc1ccc(Cl)cc1	11%	6%	·	·	·	·
CCOCCSc1nc2c(c(-c3cccs3)c1C#N)CC/C2=C/c1cccs1	-11%	35µM*	-1	28µM*	1%	-25%
CN1CCN(c2ccc(NC(=O)Oc3ccccc3)cc2)CC1	-6%	8%	-3	3.5µM*	1%	-9%
C/C(=N\Nc1ccccc1)c1c(O)n(Cc2ccccc2)c(=O)[nH]c1=O	-28%	-5%	-6	10µM*	-1%	-6%
CCc1n[nH]c(=S)n1/N=C/c1c(C)nn(-c2ccccc2)c1Cl	-12%	-2%	-4	1.8µM*	-2%	-8%
CCOC(=O)[C@]12Cc3cc(OC)ccc3[C@H]1N(CC(=O)OC)C(=O)c1cc(OC)ccc12	·	·	-2	·	·	13µM*
CC(C)CCNC(=O)CNC(=O)[C@@H](C)NC(=O)[C@@H](N)Cc1ccc(O)cc1	-1%	2%	·	·	·	·
O=c1cc(-c2ccc(O)c(O)c2)oc2c(C3O[C@H](CO)[C@@H](O)[C@H](O)[C@H]3O)c(O)cc(O)c12 (some centres not stated)	-9%	-28%	-1	79µM*	-6%	5%
NC1=C(Br)C(=O)c2ccccc2C1=O	-3%	-5%	-7	50µM*	-2%	-8%
O=C(NC1CCCCC1)c1cn(CCN2CCOCC2)c2cc(Cl)ccc2c1=O	-14%	3%	·	·	·	·
Oc1ccc2ccccc2c1CN1CC=C(c2ccccc2)CC1	-30%	12%	-3	45µM*	1%	?
COC(=O)CSC1=NN1c1cc(C)nc(N)n1	-6%	-7%	0	50µM*	2%	-11%
Cc1ccc(OCC(=O)N2CCN(Cc3cccnc3)CC2)cc1	9%	?	2	2.8µM*	?	-1%
c1ccc(CNCCc2ccc3c(c2)OCO3)nc1	10%	-4%	1	1.8µM*	-1%	-5%
CC(C)C[C@H]1C(=O)N2CCC[C@H]2[C@]2(O)O[C@](NC(=O)[C@@H]3C=C4c5cccc6[nH]c(Br)c(c56)C[C@H]4N(C)C3)(C(C)C)C(=O)N12	28µM*!	-4%	·	24µM*	·	·
